Reference: PubChem BioAssay AID1159580 (chemical genetic matrix, 2015)
Out of some 5,500 compounds screened, about 2,000 (36%) were called active. Roughly 18% stayed inconclusive and do not appear here. Rule as the data show it: active = normalized growth mostly below about 0.91 (no sharp cut-off); inconclusive = no clear call, values can overlap the other calls; inactive = mostly above about 0.92. This is one part of the list.

Test: chemical genetic growth profiling, strain panel (AID 1159580);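 also: tested at 20 µM; growth read once vehicle control cultures reached saturation at 30 °C; 1 = growth at the plate median or of vehicle wells; lower values mean less growth of the strain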
Conditions: growth OD
[1] = S. cerevisiae deletion strains, locus YBR021W, strain FUR4, active compounds read low
[2] = S. cerevisiae deletion strains, locus YBR229C, strain ROT2, active compounds read low
[3] = S. cerevisiae deletion strains, locus YCL029C, strain bik1, active compounds read low
[4] = S. cerevisiae deletion strains, locus YDL035C, strain GPR1, active compounds read low
[5] = S. cerevisiae deletion strains, locus YDL074C, strain BRE1, active compounds read low
[6] = S. cerevisiae deletion strains, locus YDL101C, strain DUN1, active compounds read low
[7] = S. cerevisiae deletion strains, locus YDL185W, strain tfp1, active compounds read low
[8] = S. cerevisiae deletion strains, locus YDL192W, strain arf1, active compounds read low
[9] = S. cerevisiae deletion strains, locus YDR101C, strain arx1, active compounds read low
[10] = S. cerevisiae deletion strains, locus YDR162C, strain NBP2, active compounds read low
[11] = S. cerevisiae deletion strains, locus YDR318W, strain mcm21, active compounds read low
[12] = S. cerevisiae deletion strains, locus YDR388W, active compounds read low
[13] = S. cerevisiae deletion strains, locus YDR502C, strain sam2, active compounds read low
[14] = S. cerevisiae deletion strains, locus YER110C, active compounds read low
[15] = S. cerevisiae deletion strains, locus YER155C, strain BEM2, active compounds read low
[16] = S. cerevisiae deletion strains, locus YER167W, strain BCK2, active compounds read low
[17] = S. cerevisiae deletion strains, locus YGL078C, strain dbp3, active compounds read low
[18] = S. cerevisiae deletion strains, locus YGL086W, strain mad1, active compounds read low
[19] = S. cerevisiae deletion strains, locus YGL248W, strain PDE1, active compounds read low
[20] = S. cerevisiae deletion strains, locus YGR135W, strain pre9, active compounds read low
[21] = S. cerevisiae deletion strains, locus YGR229C, strain SMI1, active compounds read low
[22] = S. cerevisiae deletion strains, locus YGR252W, strain gcn5, active compounds read low
[23] = S. cerevisiae deletion strains, locus YHR079C, strain IRE1 (second series), active compounds read low
[24] = S. cerevisiae deletion strains, locus YHR094C, strain hxt1, active compounds read low
[25] = S. cerevisiae deletion strains, locus YHR129C, strain ARP1, active compounds read low
[26] = S. cerevisiae deletion strains, locus YHR200W, strain rpn10, active compounds read low
[27] = S. cerevisiae deletion strains, locus YIL066C, strain RNR3, active compounds read low
[28] = S. cerevisiae deletion strains, locus YIL073C, strain SPO22, active compounds read low
[29] = S. cerevisiae deletion strains, locus YIL125W, strain kgd1, active compounds read low
[30] = S. cerevisiae deletion strains, locus YIR030C, strain dcg1, active compounds read low
[31] = S. cerevisiae deletion strains, locus YJL095W, strain BCK1, active compounds read low
[32] = S. cerevisiae deletion strains, locus YJL134W, strain LCB3, active compounds read low
[33] = S. cerevisiae deletion strains, locus YJL168C, strain set2, active compounds read low
[34] = S. cerevisiae deletion strains, locus YJL187C, strain SWE1 (second series), active compounds read low
[35] = S. cerevisiae deletion strains, locus YKL009W, strain mrt4, active compounds read low
[36] = S. cerevisiae deletion strains, locus YKL068W, active compounds read low
[37] = S. cerevisiae deletion strains, locus YKL085W, strain MDH1 (second series), active compounds read low
[38] = S. cerevisiae deletion strains, locus YKL085W, strain MDH1, active compounds read low
[39] = S. cerevisiae deletion strains, locus YKR001C, strain vps1, active compounds read low
[40] = S. cerevisiae deletion strains, locus YLR039C, strain RIC1, active compounds read low
[41] = S. cerevisiae deletion strains, locus YLR058C, strain SHM2, active compounds read low
[42] = S. cerevisiae deletion strains, locus YLR102C, strain apc9, active compounds read low
[43] = S. cerevisiae deletion strains, locus YLR262C, strain YPT6, active compounds read low
[44] = S. cerevisiae deletion strains, locus YLR268W, strain sec22, active compounds read low
[45] = S. cerevisiae deletion strains, locus YLR330W, strain CHS5, active compounds read low
[46] = S. cerevisiae deletion strains, locus YLR371W, strain rom2, active compounds read low
[47] = S. cerevisiae deletion strains, locus YLR418C, strain cdc73, active compounds read low
[48] = S. cerevisiae deletion strains, locus YML016C, strain PPZ1, active compounds read low
[49] = S. cerevisiae deletion strains, locus YML032C, strain rad52, active compounds read low
[50] = S. cerevisiae deletion strains, locus YML124C, strain tub3, active compounds read low
[51] = S. cerevisiae deletion strains, locus YMR078C, strain ctf18, active compounds read low
[52] = S. cerevisiae deletion strains, locus YMR223W, strain ubp8, active compounds read low
[53] = S. cerevisiae deletion strains, locus YMR263W, strain SAP30, active compounds read low
[54] = S. cerevisiae deletion strains, locus YMR307W, strain GAS1, active compounds read low
[55] = S. cerevisiae deletion strains, locus YNL067W, strain RPL9B, active compounds read low
[56] = S. cerevisiae deletion strains, locus YNL153C, strain GIM3, active compounds read low
[57] = S. cerevisiae deletion strains, locus YNL233W, strain BNI4, active compounds read low
[58] = S. cerevisiae deletion strains, locus YNL250W, strain rad50, active compounds read low
[59] = S. cerevisiae deletion strains, locus YNL271C, strain bni1, active compounds read low
[60] = S. cerevisiae deletion strains, locus YNL298W, strain CLA4, active compounds read low
[61] = S. cerevisiae deletion strains, locus YNL307C, strain MCK1, active compounds read low
[62] = S. cerevisiae deletion strains, locus YNR052C, strain pop2, active compounds read low
[63] = S. cerevisiae deletion strains, locus YOL012C, strain htz1
[64] = S. cerevisiae deletion strains, locus YOL147C, strain pex11, active compounds read low
[65] = S. cerevisiae deletion strains, locus YOR061W, strain CKA2, active compounds read low
[66] = S. cerevisiae deletion strains, locus YOR069W, strain VPS5, active compounds read low
[67] = S. cerevisiae deletion strains, locus YOR136W, strain idh2, active compounds read low
[68] = S. cerevisiae deletion strains, locus YOR144C, strain elg1, active compounds read low
[69] = S. cerevisiae deletion strains, locus YOR184W, strain ser1, active compounds read low
[70] = S. cerevisiae deletion strains, locus YOR316C, strain cot1, active compounds read low
[71] = S. cerevisiae deletion strains, locus YPL241C, strain CIN2, active compounds read low
[72] = S. cerevisiae deletion strains, locus YPR119W, strain clb2, active compounds read low
[73] = S. cerevisiae deletion strains, locus YPR141C, strain kar3, active compounds read low
[74] = S. cerevisiae deletion strains, locus YPR163C, strain tif3, active compounds read low
[75] = S. cerevisiae deletion strains, locus YPR167C, strain met16, active compounds read low
[76] = S. cerevisiae deletion strains, strain wtn01, active compounds read low
[77] = S. cerevisiae deletion strains, locus YDL134C, strain PPH21, active compounds read low
[78] = S. cerevisiae deletion strains, locus YHR030C, strain SLT2, active compounds read low
[79] = S. cerevisiae deletion strains, locus YNL128W, strain TEP1, active compounds read low
[80] = S. cerevisiae deletion strains, locus YPL055C, strain LGE1, active compounds read low

Measured: normalized growth

CC(=O)OC1CC(OC(C)=O)C2(C)C(CC(OC(C)=O)C3(C)C2CCC2(C)C(c4ccoc4)CC4OC423)C1(C)C (stereo not given)
inactive: [1] 0.998 | [2] 1 | [3] 1 | [4] 1.01 | [5] 1.02 | [6] 1.03 | [7] 1.01 | [8] 1.01 | [9] 0.998 | [10] 1.01 | [11] 1 | [12] 1.01 | [13] 1.02 | [14] 1.01 | [15] 1 | [16] 1.01 | [17] 1.02 | [18] 0.997 | [19] 1.01 | [20] 1.04 | [21] 1.02 | [22] 0.998 | [23] 1.01 | [24] 1.01 | [25] 1.02 | [26] 1.01 | [27] 1.01 | [28] 1.05 | [29] 1.01 | [30] 1 | [31] 1.04 | [32] 1.01 | [33] 1.01 | [34] 1.02 | S. cerevisiae deletion strains, locus YJR043C, strain POL32, active compounds read low 0.981 | [35] 0.984 | [36] 1 | [37] 1.01 | [38] 1.01 | [39] 1 | [40] 1.01 | [41] 1.01 | [42] 1.01 | [43] 0.927 | [44] 0.994 | [45] 1.02 | S. cerevisiae deletion strains, locus YLR342W, strain FKS1 (second series), active compounds read low 1 | [46] 1.02 | [47] 1.02 | [48] 1.01 | [49] 1.01 | [50] 1 | [51] 1.01 | [52] 1.01 | [53] 1.02 | [54] 1.01 | [55] 1.03 | [56] 1.03 | [57] 0.986 | [58] 1.01 | [59] 0.998 | [60] 1.02 | [61] 1.02 | [62] 1.01 | [63] 0.881 | [64] 0.996 | [65] 1 | [66] 1.01 | [67] 1 | [68] 0.999 | [69] 0.982 | [70] 1.01 | [71] 1.01 | [72] 1 | [73] 1.02 | [74] 1.01 | [75] 1.01 | [76] 0.997

CC1(C)C(O)CC(O)C2(C)C1CC(O)C1(C)C2CCC2(C)C(c3ccoc3)CC3OC321 (stereo not given)
inactive: [1] 0.936 | [2] 1.01 | [3] 1 | [4] 0.969 | [5] 0.973 | [6] 1 | [77] 0.992 | [7] 1.02 | [8] 1 | [9] 0.987 | [10] 0.998 | [11] 1 | [12] 1.01 | [13] 0.998 | S. cerevisiae deletion strains, locus YEL061C, strain CIN8, active compounds read low 0.997 | [14] 1.02 | [15] 0.996 | [16] 1 | [17] 1.01 | [18] 0.99 | [19] 1 | S. cerevisiae deletion strains, locus YGR078C, strain PAC10, active compounds read low 0.991 | [20] 0.997 | [22] 0.981 | [78] 1.01 | [23] 1.02 | [24] 1.01 | [25] 0.998 | [26] 1 | [27] 0.99 | [28] 1.04 | [29] 1.01 | [30] 1.02 | [31] 0.978 | [32] 0.998 | [33] 1.01 | [34] 0.996 | [35] 0.982 | [36] 1.01 | [37] 0.996 | [38] 0.996 | [39] 0.99 | [40] 1.03 | [41] 0.998 | [42] 1 | [43] 1.01 | [44] 0.993 | [46] 0.994 | [47] 0.983 | [48] 1 | [49] 1.01 | [50] 1.01 | [51] 1.02 | [52] 0.989 | [53] 1.01 | [54] 0.991 | [55] 1 | [79] 0.998 | [57] 0.978 | [58] 1.01 | [59] 1.01 | [60] 1.01 | [61] 1.03 | S. cerevisiae deletion strains, locus YNL322C, strain KRE1, active compounds read low 0.996 | [62] 1 | [63] 1.12 | [64] 1 | [65] 1 | [66] 1 | [67] 0.998 | [68] 1.02 | [69] 0.976 | [70] 1.01 | [80] 0.988 | [71] 0.997 | [72] 1.01 | [73] 1.02 | [74] 1.01 | [75] 1.01 | [76] 0.986 | S. cerevisiae strains, strain wild type, active compounds read low 0.972

CC1(C)C(=O)C=CC2(C)C3CCC4(C)C(c5ccoc5)CC5OC54C3C(O)CC12 (stereo not given)
inactive: S. cerevisiae deletion strains, locus YAL013W, strain DEP1, active compounds read low 0.975 | [1] 0.985 | [2] 0.995 | [3] 1.01 | [4] 0.942 | [5] 0.862 | [6] 0.958 | [77] 0.945 | [7] 1.02 | [8] 0.986 | [9] 0.98 | [10] 0.882 | [11] 0.992 | [12] 1.02 | [13] 1.01 | [14] 1.03 | [15] 0.988 | [16] 0.961 | [17] 1.02 | [18] 0.975 | [19] 0.958 | [20] 0.984 | [21] 0.868 | [22] 0.981 | [78] 1 | [23] 1.02 | [24] 1.02 | [25] 0.977 | [26] 0.993 | [27] 0.926 | [28] 0.999 | [29] 0.999 | [30] 1.01 | [31] 0.884 | [32] 0.992 | [33] 1.01 | [34] 0.955 | S. cerevisiae deletion strains, locus YJR075W, strain HOC1, active compounds read low 0.981 | [35] 1.01 | [36] 1.01 | [37] 1 | [38] 1 | [39] 0.984 | [40] 0.785 | [41] 0.975 | [42] 1.01 | [44] 0.987 | [45] 0.965 | [46] 1 | [47] 0.951 | [48] 0.993 | [49] 1 | [50] 1.01 | [51] 1 | [52] 0.993 | [54] 0.842 | [55] 0.978 | [79] 0.972 | [56] 0.983 | [57] 0.938 | [58] 1.02 | [59] 1.01 | [60] 1.03 | [61] 1 | [62] 0.995 | S. cerevisiae deletion strains, locus YOL006C, strain TOP1, active compounds read low 0.956 | [63] 1.23 | [64] 1 | [65] 0.979 | [66] 0.989 | [67] 1.02 | [68] 1.01 | [69] 0.886 | [70] 1.02 | [80] 0.928 | [71] 0.995 | [72] 1.02 | [73] 1.01 | [74] 1.02 | [75] 1 | [76] 0.993
